Values joined by “and” are separate entries in the source; they are usually repeats but may differ in a detail not shown here. Equal values may be shown once. In all, about 5,500 compounds went through this assay and about 2,000 (36%) were called active. Inconclusive results (about 18%) are left out. Rule as the data show it: active = normalized growth mostly below about 0.91 (no sharp cut-off); inconclusive = no clear call, values can overlap the other calls; inactive = mostly above about 0.92. Some of the results follow.
Experiment: chemical genetic growth profiling, strain panel (AID 1159580);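 also: tested at 20 µM; growth read once vehicle control cultures reached saturation at 30 °C; 1 = growth at the plate median or of vehicle wells; lower values mean less growth of the strain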
Details: S. cerevisiae deletion strains, growth OD
[1] = locus YAL013W, strain DEP1, stronger effect = lower value
[2] = locus YBR229C, strain ROT2, stronger effect = lower value
[3] = locus YCL061C, strain MRC1, stronger effect = lower value
[4] = locus YDL101C, strain DUN1, stronger effect = lower value
[5] = locus YEL061C, strain CIN8, stronger effect = lower value
[6] = locus YGR078C, strain PAC10, stronger effect = lower value
[7] = locus YHR030C, strain SLT2, stronger effect = lower value
[8] = locus YJR043C, strain POL32, stronger effect = lower value
[9] = locus YLR039C, strain RIC1, stronger effect = lower value
[10] = locus YLR262C, strain YPT6, stronger effect = lower value
[11] = locus YNL128W, strain TEP1, stronger effect = lower value
[12] = locus YNL322C, strain KRE1, stronger effect = lower value
[13] = locus YPL055C, strain LGE1, stronger effect = lower value
[14] = locus YPL241C, strain CIN2, stronger effect = lower value
[15] = locus YDR150W, strain NUM1, stronger effect = lower value
[16] = locus YHR087W, strain rtc3, stronger effect = lower value
[17] = locus YJR075W, strain HOC1, stronger effect = lower value
[18] = locus YKL190W, strain CNB1, stronger effect = lower value
[19] = locus YLR058C, strain SHM2 (second series), stronger effect = lower value
[20] = locus YLR085C, strain ARP6, stronger effect = lower value
[21] = locus YML094W, strain GIM5, stronger effect = lower value
[22] = locus YMR219W, strain ESC1, stronger effect = lower value
[23] = locus YNL153C, strain GIM3, stronger effect = lower value
[24] = locus YNL298W, strain CLA4 (second series), stronger effect = lower value
[25] = locus YNR030W, strain Alg12, stronger effect = lower value
[26] = locus YPR135W, strain CTF4, stronger effect = lower value

Measured: normalized growth

NC(=O)N1c2ccccc2C=Cc2ccccc21
inactive: [1] 1 | locus YAL021C, strain ccr4, stronger effect = lower value 1.03 | locus YAL026C, strain drs2, stronger effect = lower value 1.02 | locus YAL030W, strain snc1, stronger effect = lower value 1.04 | locus YAL040C, strain CLN3, stronger effect = lower value 1.01 | locus YBL061C, strain skt5, stronger effect = lower value 1.03 | locus YBR009C, strain hhf1, stronger effect = lower value 1.02 | locus YBR021W, strain FUR4, stronger effect = lower value 1.03 | locus YBR023C, strain chs3, stronger effect = lower value 1.02 | locus YBR171W, strain sec66, stronger effect = lower value 1.03 | [2] 1.03 | locus YBR231C, strain swc5, stronger effect = lower value 1.04 | locus YBR279W, strain paf1, stronger effect = lower value 1.02 | locus YCL011C, strain gbp2, stronger effect = lower value 1.02 | locus YCL016C, strain dcc1, stronger effect = lower value 1.02 | locus YCL029C, strain bik1, stronger effect = lower value 1.01 | [3] 1.02 | locus YCL069W, strain vba3, stronger effect = lower value 1.03 | locus YCR088W, strain abp1, stronger effect = lower value 1.01 | locus YDL005C, strain med2, stronger effect = lower value 1.02 | locus YDL035C, strain GPR1, stronger effect = lower value 1.07 | locus YDL040C, strain nat1, stronger effect = lower value 1.03 | locus YDL074C, strain BRE1, stronger effect = lower value 1.03 | [4] 1.01 | locus YDL185W, strain tfp1, stronger effect = lower value 0.963 | locus YDL192W, strain arf1, stronger effect = lower value 0.996 | locus YDR001C, strain nth1, stronger effect = lower value 1.01 | locus YDR069C, strain doa4, stronger effect = lower value 1.04 | locus YDR101C, strain arx1, stronger effect = lower value 1.01 | locus YDR137W, strain rgp1, stronger effect = lower value 1.07 | locus YDR159W, strain sac3, stronger effect = lower value 1.03 | locus YDR162C, strain NBP2, stronger effect = lower value 1.03 | locus YDR195W, strain ref2 1.06 | locus YDR297W, strain sur2, stronger effect = lower value 1.02 | locus YDR318W, strain mcm21, stronger effect = lower value 1.01 | locus YDR334W, strain swr1, stronger effect = lower value 1.03 | locus YDR335W, strain msn5, stronger effect = lower value 1.02 | locus YDR363W, strain ESC2, stronger effect = lower value 1 | locus YDR388W, stronger effect = lower value 1.01 | locus YDR392W, strain spt3, stronger effect = lower value 0.984 | locus YDR502C, strain sam2, stronger effect = lower value 0.993 | locus YEL003W, strain gim4, stronger effect = lower value 1.02 | locus YEL037C, strain rad23, stronger effect = lower value 1.02 | locus YEL061C, strain CIN8 (second series), stronger effect = lower value 1.01 | [5] 1.01 | locus YER002W, strain NOP16, stronger effect = lower value 1.04 | locus YER015W, strain faa2, stronger effect = lower value 1.03 | locus YER016W, strain bim1, stronger effect = lower value 1.02 | locus YER110C, stronger effect = lower value 0.979 | locus YER111C, strain swi4, stronger effect = lower value 1.03 | locus YER155C, strain BEM2 (second series), stronger effect = lower value 1.01 | locus YER155C, strain BEM2, stronger effect = lower value 1.01 | locus YER167W, strain BCK2, stronger effect = lower value 1.01 | locus YFR010W, strain ubp6, stronger effect = lower value 1.05 | locus YGL078C, strain dbp3, stronger effect = lower value 0.991 | locus YGL086W, strain mad1, stronger effect = lower value 1.01 | locus YGL167C, strain pmr1, stronger effect = lower value 1.03 | locus YGL173C, strain kem1, stronger effect = lower value 1.04 | locus YGL227W, strain vid30, stronger effect = lower value 1.01 | locus YGL240W, strain doc1, stronger effect = lower value 1.02 | locus YGL248W, strain PDE1, stronger effect = lower value 1.05 | locus YGL253W, strain hxk2, stronger effect = lower value 1.01 | [6] 1.02 and 1.01 | locus YGR135W, strain pre9, stronger effect = lower value 0.99 | locus YGR252W, strain gcn5, stronger effect = lower value 1.06 | locus YHR013C, strain ard1, stronger effect = lower value 1.02 | locus YHR027C, strain rpn1, stronger effect = lower value 1.02 | [7] 1.01 and 1 | locus YHR079C, strain IRE1 (second series), stronger effect = lower value 0.98 | locus YHR079C, strain IRE1, stronger effect = lower value 0.99 | locus YHR094C, strain hxt1, stronger effect = lower value 1 | locus YHR129C, strain ARP1, stronger effect = lower value 0.997 | locus YHR142W, strain chs7, stronger effect = lower value 1.02 | locus YHR200W, strain rpn10, stronger effect = lower value 0.995 | locus YIL066C, strain RNR3, stronger effect = lower value 1.04 | locus YIL073C, strain SPO22, stronger effect = lower value 1.05 | locus YIL125W, strain kgd1, stronger effect = lower value 1 | locus YIR030C, strain dcg1, stronger effect = lower value 0.976 | locus YJL092W, strain hpr5, stronger effect = lower value 1.03 | locus YJL095W, strain BCK1 (second series), stronger effect = lower value 1.03 | locus YJL095W, strain BCK1, stronger effect = lower value 0.972 and 0.988 | locus YJL115W, strain asf1, stronger effect = lower value 1.03 | locus YJL129C, strain trk1, stronger effect = lower value 1.04 | locus YJL134W, strain LCB3, stronger effect = lower value 1.02 | locus YJL154C, strain vps35, stronger effect = lower value 1.01 | locus YJL164C, strain tpk1, stronger effect = lower value 1.01 | locus YJL166W, strain qcr8, stronger effect = lower value 1.02 | locus YJL168C, strain set2, stronger effect = lower value 0.994 | locus YJL187C, strain SWE1 (second series), stronger effect = lower value 1.02 | [8] 1.09 | locus YJR066W, strain TOR1, stronger effect = lower value 0.99 | locus YKL009W, strain mrt4, stronger effect = lower value 0.918 | locus YKL068W, stronger effect = lower value 1.01 | locus YKL085W, strain MDH1 (second series), stronger effect = lower value 0.986 | locus YKL085W, strain MDH1, stronger effect = lower value 0.986 | locus YKL160W, strain elf1, stronger effect = lower value 1.03 | locus YKR001C, strain vps1, stronger effect = lower value 0.989 | locus YKR026C, strain gcn3, stronger effect = lower value 1.01 | locus YKR091W, strain srl3, stronger effect = lower value 1.01 | locus YLL001W, strain dnm1, stronger effect = lower value 1.02 | locus YLL026W, stronger effect = lower value 1.03 | locus YLL041C, strain sdh2, stronger effect = lower value 1.02 | locus YLR027C, strain aat2, stronger effect = lower value 1.02 | [9] 1.09 | locus YLR058C, strain SHM2, stronger effect = lower value 1.01 | locus YLR102C, strain apc9, stronger effect = lower value 1.01 | locus YLR113W, strain HOG1, stronger effect = lower value 0.972 | locus YLR221C, strain rsa3, stronger effect = lower value 1.01 | locus YLR258W, strain gsy2, stronger effect = lower value 1.02 | locus YLR262C, strain YPT6 (second series), stronger effect = lower value 1.03 | [10] 1.1 | locus YLR268W, strain sec22, stronger effect = lower value 0.993 | locus YLR320W, strain mms22, stronger effect = lower value 1.03 | locus YLR330W, strain CHS5, stronger effect = lower value 1 | locus YLR342W, strain FKS1 (second series), stronger effect = lower value 1.12 | locus YLR342W, strain FKS1, stronger effect = lower value 1.03 | locus YLR357W, strain rsc2, stronger effect = lower value 1.09 | locus YLR370C, strain arc18, stronger effect = lower value 1.02 | locus YLR371W, strain rom2, stronger effect = lower value 0.994 | locus YLR384C, strain iki3, stronger effect = lower value 1.02 | locus YLR418C, strain cdc73, stronger effect = lower value 0.959 | locus YML016C, strain PPZ1, stronger effect = lower value 1.02 | locus YML032C, strain rad52, stronger effect = lower value 1 | locus YML120C, strain ndi1, stronger effect = lower value 1.03 | locus YML124C, strain tub3, stronger effect = lower value 0.998 | locus YMR058W, strain fet3, stronger effect = lower value 1.01 | locus YMR078C, strain ctf18, stronger effect = lower value 0.989 | locus YMR125W, strain sto1, stronger effect = lower value 1.03 | locus YMR129W, stronger effect = lower value 1.01 | locus YMR205C, strain PFK2, stronger effect = lower value 1.03 | locus YMR223W, strain ubp8, stronger effect = lower value 0.993 | locus YMR231W, strain pep5, stronger effect = lower value 1.03 | locus YMR263W, strain SAP30, stronger effect = lower value 1.01 | locus YMR307W, strain GAS1, stronger effect = lower value 1.18 | locus YNL067W, strain RPL9B, stronger effect = lower value 1.02 | locus YNL071W, strain lat1, stronger effect = lower value 1.02 | [11] 1 | locus YNL175C, strain NOP13, stronger effect = lower value 1.05 | locus YNL183C, strain NPR1, stronger effect = lower value 0.948 | locus YNL197C, strain WHI3, stronger effect = lower value 1.03 | locus YNL209W, strain ssb2, stronger effect = lower value 1.02 | locus YNL224C, strain SQS1, stronger effect = lower value 1.02 | locus YNL233W, strain BNI4, stronger effect = lower value 0.981 | locus YNL248C, strain rpa49, stronger effect = lower value 1.05 | locus YNL250W, strain rad50, stronger effect = lower value 0.98 | locus YNL271C, strain bni1, stronger effect = lower value 0.977 | locus YNL298W, strain CLA4, stronger effect = lower value 0.976 | locus YNL307C, strain MCK1, stronger effect = lower value 1 | locus YNL322C, strain KRE1 (second series), stronger effect = lower value 1.03 | [12] 1.01 | locus YNR049C, strain mso1, stronger effect = lower value 1.03 | locus YNR052C, strain pop2, stronger effect = lower value 0.994 | locus YOL006C, strain TOP1, stronger effect = lower value 1.02 | locus YOL012C, strain htz1 1.53 | locus YOL147C, strain pex11, stronger effect = lower value 0.998 | locus YOR001W, strain rrp6, stronger effect = lower value 1.04 | locus YOR061W, strain CKA2, stronger effect = lower value 1.01 | locus YOR069W, strain VPS5, stronger effect = lower value 1.04 | locus YOR070C, strain gyp1, stronger effect = lower value 1.03 | locus YOR080W, strain dia2, stronger effect = lower value 1.04 | locus YOR083W, strain WHI5 (second series), stronger effect = lower value 0.999 | locus YOR083W, strain WHI5, stronger effect = lower value 1.03 | locus YOR106W, strain vam3, stronger effect = lower value 1.04 | locus YOR136W, strain idh2, stronger effect = lower value 0.997 | locus YOR144C, strain elg1, stronger effect = lower value 1 | locus YOR184W, strain ser1, stronger effect = lower value 0.981 | locus YOR231W, strain MKK1, stronger effect = lower value 1 | locus YOR265W, strain rbl2, stronger effect = lower value 1.03 | locus YOR270C, strain vph1, stronger effect = lower value 1.1 | locus YOR290C, strain snf2, stronger effect = lower value 1.01 | locus YOR316C, strain cot1, stronger effect = lower value 0.998 | locus YPL051W, strain arl3, stronger effect = lower value 1.03 | [13] 1.01 | locus YPL078C, strain atp4, stronger effect = lower value 1.02 | locus YPL106C, strain sse1, stronger effect = lower value 1.05 | locus YPL240C, strain hsp82, stronger effect = lower value 1.02 | [14] 1.02 and 1.01 | locus YPL256C, strain CLN2, stronger effect = lower value 1 | locus YPR119W, strain clb2, stronger effect = lower value 0.996 | locus YPR141C, strain kar3, stronger effect = lower value 0.992 | locus YPR163C, strain tif3, stronger effect = lower value 1 | locus YPR167C, strain met16, stronger effect = lower value 0.991 | strain wtn01, stronger effect = lower value 1.01

Cc1[nH]n(C)c(=O)c1N=Nc1ccc(Cl)cc1
inactive: [15] 0.835 | locus YGR229C, strain SMI1, stronger effect = lower value 0.979 | [16] 0.926 | [8] 0.945 | [17] 0.912 | [11] 0.965 | [12] 0.96 | [13] 0.78
active: [1] 0.892 | [2] 0.886 | [3] 0.864 | [4] 0.82 | [5] 0.598 | [6] 0.906 | [7] 0.143 | locus YJL187C, strain SWE1, stronger effect = lower value 0.875 | [18] 0.915 | [9] 0.342 | [19] 0.912 | [20] 0.115 | [10] 0.393 | [21] 0.764 | [22] 0.924 | [23] 0.894 | [24] 0.689 | [25] 0.881 | [14] 0.753 | [26] 0.242

Cc1ccc(N=Nc2c(C)[nH]n(C)c2=O)cc1
active: [1] 0.931 | [2] 0.921 | locus YDL134C, strain PPH21, stronger effect = lower value 0.886 | [5] 0.839 | [7] 0.433 | [8] 0.896 | [9] 0.332 | [20] 0.407 | [10] 0.352 | [21] 0.822 | [14] 0.82 | [26] 0.431
inactive: [4] 0.918 | [15] 0.92 | [6] 0.959 | [16] 0.974 | [17] 0.969 | [18] 0.946 | [19] 0.955 | [22] 0.964 | [23] 0.945 | [24] 0.87 | [12] 0.991 | [25] 0.897 | [13] 0.847
